Experimental data taken from the supplement of paper PMC8699584.
Several values for one entry are separate records, joined by “and”; a condition that tells them apart may be missing. Equal values may be shown once. ± gives the standard deviation of the averaged measurements.

Tests used:
Molm13 = assay: cell viability relative to DMSO control (bortezomib = 0%); higher = less growth inhibition; settings: 10 nM; 72 h
Summary of the method: (§1)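 In duplicate runs, a library of 679 approved and investigational compounds in 384-well plates received acute myeloid leukemia cells at 1000 cells per well in 50 µL, with each compound at a single 10 nM dose for 72 h. CellTiter-Glo luminescence, read on an EnVision reader, served as the viability measure. Each plate was normalized by linear regression between DMSO-treated cells (100%) and positive-control-treated cells (0%).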

Mv4-11 = assay: as above; settings: 10 nM; 72 h
Summary of the method: as §1

Compound	cell viability (Molm13)	cell viability (Mv4-11)
CN(C)C(=O)c1cc2cnc(Nc3ccc(N4CCNCC4)cn3)nc2n1C1CCCC1	113 ± 12%	113 ± 12%
Cc1cc2sc(NC(=O)Cc3ccccc3)nc2cc1Cl	116 ± 19%	119 ± 4.2%
COC(=O)Nc1nc2cc(C(=O)c3cccs3)ccc2[nH]1 [Nocodazole]	112.8 ± 0.63%	105.5 ± 0.46%
COc1cc(/C=C(\C#N)C(N)=O)cc(CSc2nc3ccccc3s2)c1O	112 ± 4.3%	93.1 ± 5.8%
COc1cc2c(Oc3ccc4[nH]c(C)cc4c3F)ncnc2cc1OCCCN1CCCC1 [Cediranib (AZD2171)]	107 ± 23%	107 ± 10%
CC[C@@H]1C(=O)N(C)c2cnc(Nc3ccc(C(=O)N[C@H]4CC[C@H](N5CCN(CC6CC6)CC5)CC4)cc3OC)nc2N1C(C)C [Volasertib (BI 6727)]	104.1 ± 0.8%	117 ± 15%
O=C(O)c1ccc2nc(-c3ccccc3)c(-c3ccccc3)nc2c1	98.2 ± 15%	111.7 ± 0.8%
Cn1cc(C2=C(c3cn(CCCSC(=N)N)c4ccccc34)C(=O)NC2=O)c2ccccc21 [Bisindolylmaleimide IX (mesylate)]	99.3 ± 4.7%	104 ± 12%
O=C(Nc1ccc(CN2CCOCC2)cc1)c1ccc(-c2cccc(Cl)c2)o1	113 ± 2.9%	120 ± 6%
O=C1C(Cl)=C(NCCN2CCOCC2)C(=O)c2ncccc21	111 ± 23%	121 ± 2.5%
CC(=O)c1c(C)c2cnc(Nc3ccc(N4CCNCC4)cn3)nc2n(C2CCCC2)c1=O	89.3% and 111%	105% and 111%
